# In publication PMC5540273 (PLoS ONE, 2017):
# Several values for one entry are separate records, joined by “and”; a condition that tells them apart may be missing. Equal entries are not always repeated. Where two headings read alike, the source gives them in different places.
# How the values were obtained:
# [1] = tested on: FGFR4; settings: concentration: 1 μM, replicates: in singlicate; n = 1
# [2] = tested on: FGR; settings: concentration: 1 μM, replicates: in singlicate, n = 1
# [3] = tested on: FLT1; settings: concentration: 1 μM, replicates: in singlicate, n = 1
# [4] = tested on: FLT3-autoinhibited; settings: concentration: 1 μM, replicates: in singlicate, n = 1
# [5] = tested on: FLT3; settings: concentration: 1 μM, replicates: in singlicate, n = 1
# [6] = tested on: FLT4; settings: concentration: 1 μM, replicates: in singlicate; n = 1
# [7] = tested on: FRK; settings: concentration: 1 μM, replicates: in singlicate, n = 1
# [8] = tested on: FYN; settings: concentration: 1 μM, replicates: in singlicate, n = 1
# [9] = tested on: GAK; settings: concentration: 1 μM, replicates: in singlicate, n = 1
# [10] = tested on: T1, GCN2(Kin.Dom.2,S808G); settings: concentration: 1 μM, replicates: in singlicate, n = 1
# T1 construct: gene EIF2AK4
# [11] = tested on: GRK1; settings: concentration: 1 μM, replicates: in singlicate, n = 1
# [12] = tested on: T2, GRK2; settings: concentration: 1 μM, replicates: in singlicate; n = 1
# T2 construct: gene ADRBK1
# [13] = tested on: T3, GRK3; settings: concentration: 1 μM, replicates: in singlicate, n = 1
# T3 construct: gene ADRBK2
# [14] = tested on: GRK4; settings: concentration: 1 μM, replicates: in singlicate, n = 1
# [15] = tested on: GRK7; settings: concentration: 1 μM, replicates: in singlicate; n = 1
# [16] = tested on: GSK3A; settings: concentration: 1 μM, replicates: in singlicate, n = 1
# [17] = tested on: GSK3B; settings: concentration: 1 μM, replicates: in singlicate, n = 1
# [18] = tested on: T4, HASPIN; settings: concentration: 1 μM, replicates: in singlicate, n = 1
# T4 construct: gene GSG2
# [19] = tested on: HCK; settings: concentration: 1 μM, replicates: in singlicate, n = 1
# [20] = tested on: HIPK1; settings: concentration: 1 μM, replicates: in singlicate, n = 1
# 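Note: KINOMEscan kinase panel screen.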
smiles,measurement,setting,value
OCCOCCn1ccc2ncnc(Nc3ccc(Oc4cccc(Cl)c4)c(Cl)c3)c21,%Inh,[1],0%
same,%Inh,[2],2%
same,%Inh,[3],0%
same,%Inh,[4],0%
same,%Inh,[5],0%
same,%Inh,[6],0%
same,%Inh,[7],0%
same,%Inh,[8],0%
same,%Inh,[9],0%
same,%Inh,[10],0%
same,%Inh,[11],9%
same,%Inh,[12],0%
same,%Inh,[13],0%
same,%Inh,[14],0%
same,%Inh,[15],0%
same,%Inh,[16],9%
same,%Inh,[17],0%
same,%Inh,[18],0%
same,%Inh,[19],9%
same,%Inh,[20],16%
CCC(CC)(CC)n1cnc2c(N)ncnc21 [SKF-97620],%Inh,[1],4%
same,%Inh,[2],4%
same,%Inh,[3],4%
same,%Inh,[4],19%
same,%Inh,[5],11%
same,%Inh,[6],0%
same,%Inh,[7],23%
same,%Inh,[8],7%
same,%Inh,[9],3%
same,%Inh,[10],0%
same,%Inh,[11],40%
same,%Inh,[12],16%
same,%Inh,[13],0%
same,%Inh,[14],8%
same,%Inh,[15],14%
same,%Inh,[16],0%
same,%Inh,[17],35%
same,%Inh,[18],9%
same,%Inh,[19],9%
same,%Inh,[20],17%
NC(=O)c1sc(-n2cnc3ccccc32)cc1OCc1ccccc1F [GSK1024306],%Inh,[1],19%
same,%Inh,[2],0%
same,%Inh,[3],40%
same,%Inh,[4],2%
same,%Inh,[5],0%
same,%Inh,[6],27%
same,%Inh,[7],11%
same,%Inh,[8],24%
same,%Inh,[9],24%
same,%Inh,[10],0%
same,%Inh,[11],0%
same,%Inh,[12],0%
same,%Inh,[13],21%
same,%Inh,[14],7%
same,%Inh,[15],0%
same,%Inh,[16],7%
same,%Inh,[17],0%
same,%Inh,[18],49%
same,%Inh,[19],0%
same,%Inh,[20],0%
COC(=O)c1c(-c2ccccc2)c2cc(Cl)ccc2c(=O)n1Cc1ccc(S(C)(=O)=O)cc1,%Inh,[1],6%
same,%Inh,[2],0%
same,%Inh,[3],0%
same,%Inh,[4],2%
same,%Inh,[5],0%
same,%Inh,[6],8%
same,%Inh,[7],22%
same,%Inh,[8],0%
same,%Inh,[9],100%
same,%Inh,[10],0%
same,%Inh,[11],0%
same,%Inh,[12],0%
same,%Inh,[13],15%
same,%Inh,[14],12%
same,%Inh,[15],15%
same,%Inh,[16],0%
same,%Inh,[17],0%
same,%Inh,[18],27%
same,%Inh,[19],14%
same,%Inh,[20],14%
Oc1ccc2ncnc(Nc3ccc(OCc4ccccc4)cc3)c2c1 [GI262866],%Inh,[1],66%
same,%Inh,[2],4%
same,%Inh,[3],29%
same,%Inh,[4],0%
same,%Inh,[5],60%
same,%Inh,[6],21%
same,%Inh,[7],0%
same,%Inh,[8],7%
same,%Inh,[9],0%
same,%Inh,[10],15%
same,%Inh,[11],7%
same,%Inh,[12],0%
same,%Inh,[13],6%
same,%Inh,[14],18%
same,%Inh,[15],0%
same,%Inh,[16],0%
same,%Inh,[17],0%
same,%Inh,[18],17%
same,%Inh,[19],0%
same,%Inh,[20],0%
Cl.c1ccc(Cn2ncc3cc(Nc4ncnc5ccccc45)ccc32)cc1 [GW273749],%Inh,[1],5%
same,%Inh,[2],31%
same,%Inh,[3],17%
same,%Inh,[4],7%
same,%Inh,[5],0%
same,%Inh,[6],8%
same,%Inh,[7],0%
same,%Inh,[8],36%
same,%Inh,[9],23%
same,%Inh,[10],0%
same,%Inh,[11],0%
same,%Inh,[12],0%
same,%Inh,[13],0%
same,%Inh,[14],0%
same,%Inh,[15],0%
same,%Inh,[16],10%
same,%Inh,[17],14%
same,%Inh,[18],8%
same,%Inh,[19],0%
same,%Inh,[20],0%
COc1ccc(-c2nc3n(c2-c2ccncc2)CCC3)cc1 [SKF-104493],%Inh,[1],8%
same,%Inh,[2]; 1 µM,19% and 8%
same,%Inh,[3]; 1 µM,6% and 11%
same,%Inh,[4]; 1 µM,22% and 0%
same,%Inh,[5]; 1 µM,9% and 0%
same,%Inh,[6],0%
same,%Inh,[7]; 1 µM,5% and 0%
same,%Inh,[8]; 1 µM,0% and 28%
same,%Inh,[9]; 1 µM,13% and 41%
same,%Inh,[10]; 1 µM,27% and 0%
same,%Inh,[11]; 1 µM,11% and 12%
same,%Inh,[12],0%
same,%Inh,[13]; 1 µM,5% and 0%
same,%Inh,[14]; 1 µM,27% and 2%
same,%Inh,[15],0%
same,%Inh,[16]; 1 µM,0% and 17%
same,%Inh,[17]; 1 µM,27% and 1%
same,%Inh,[18]; 1 µM,28% and 0%
same,%Inh,[19]; 1 µM,10% and 0%
same,%Inh,[20]; 1 µM,8% and 0%
CCn1c(-c2ccncc2)nc2cnccc21 [SB-735216],%Inh,[1],11%
same,%Inh,[2],3%
same,%Inh,[3],4%
same,%Inh,[4],20%
same,%Inh,[5],15%
same,%Inh,[6],5%
same,%Inh,[7],0%
same,%Inh,[8],19%
same,%Inh,[9],13%
same,%Inh,[10],12%
same,%Inh,[11],11%
same,%Inh,[12],4%
same,%Inh,[13],63%
same,%Inh,[14],45%
same,%Inh,[15],24%
same,%Inh,[16],9%
same,%Inh,[17],30%
same,%Inh,[18],57%
same,%Inh,[19],7%
same,%Inh,[20],10%
